# Test results: the supplement of paper PMC6555819
# Key:
# Experiment in all cases: PBM binding z-score (relative to random genomic background probes); higher = stronger binding; sequences stand for … in GC…GCGATTGACAGCGTAGAATGAAGG
# [1] = tested on: FXR:RXRa (NR concentration 270 nM, RXRa partner concentration 90 nM)
# How it was run: (§1)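 Random background probes are the reference for binding z-scores. These scores derive from regression-normalized fluorescence on custom Agilent 4×180K protein-binding microarrays incubated 1 h with ligand-free nuclear receptor dimers. Binding was detected with antibodies against each partner (one per run).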
# [2] = tested on: LXRa:RXRa (NR concentration 270 nM, RXRa partner concentration 90 nM)
# How it was run: as §1
# [3] = tested on: LXRa homodimer (NR concentration 270 nM)
# How it was run: as §1
# [4] = tested on: LXRb:RXRa (NR concentration 270 nM, RXRa partner concentration 90 nM)
# How it was run: as §1
# [5] = tested on: LXRb homodimer (NR concentration 270 nM)
# How it was run: as §1
# [6] = tested on: PPARa:RXRa (NR concentration 270 nM, RXRa partner concentration 90 nM)
# How it was run: as §1
# [7] = tested on: PPARg:RXRa (NR concentration 180 nM, RXRa partner concentration 90 nM)
# How it was run: as §1
# [8] = tested on: PPARg:RXRa 270nM:90nM, anti-RXR (NR concentration 270 nM, RXRa partner concentration 90 nM)
# How it was run: as §1
# [9] = tested on: PPARg:RXRa 30nM:10nM, anti-RXR (NR concentration 30 nM, RXRa partner concentration 10 nM)
# How it was run: as §1
# [10] = tested on: PPARg:RXRa 90nM:30nM, anti-RXR (NR concentration 90 nM, RXRa partner concentration 30 nM)
# How it was run: as §1
# [11] = tested on: PPARg:RXRa DBDmut IVT, anti-RXR (DBD mutation: RXRa K156A/R161A, NR concentration 270 nM, RXRa partner concentration 90 nM)
# How it was run: as §1
# [12] = tested on: PPARg:RXRa IVT, anti-PPARg (NR concentration 270 nM, RXRa partner concentration 90 nM)
# How it was run: as §1
# [13] = tested on: PPARg DBDmut:RXRa IVT, anti-PPARg (DBD mutation: PPARg1 K132A/R137A, NR concentration 270 nM, RXRa partner concentration 90 nM)
# How it was run: as §1
# [14] = tested on: PPARg DBDmut IVT, anti-PPARg (DBD mutation: PPARg1 K132A/R137A, NR concentration 270 nM)
# How it was run: as §1
# [15] = tested on: PPARg homodimer (NR concentration 180 nM)
# How it was run: as §1
# [16] = tested on: PXR:RXRa (NR concentration 270 nM, RXRa partner concentration 90 nM)
# How it was run: as §1
# [17] = tested on: PXR homodimer (NR concentration 270 nM)
# How it was run: as §1
# [18] = tested on: RARa:RXR (NR concentration 270 nM, RXRa partner concentration 90 nM)
# How it was run: as §1
# [19] = tested on: RARa homodimer (NR concentration 270 nM)
# How it was run: as §1
# [20] = tested on: RARb:RXRa (NR concentration 270 nM, RXRa partner concentration 90 nM)
# How it was run: as §1
Sequence,PBM binding z-score [1],PBM binding z-score [2],PBM binding z-score [3],PBM binding z-score [4],PBM binding z-score [5],PBM binding z-score [6],PBM binding z-score [7],PBM binding z-score [8],PBM binding z-score [9],PBM binding z-score [10],PBM binding z-score [11],PBM binding z-score [12],PBM binding z-score [13],PBM binding z-score [14],PBM binding z-score [15],PBM binding z-score [16],PBM binding z-score [17],PBM binding z-score [18],PBM binding z-score [19],PBM binding z-score [20]
ATATGTAGGTTACTTCCGGGTCATTCAGGCTATG,2.58,5.79,2,3.81,1.01,4.23,5.4,4.83,2.21,4.06,7.27,7,2.25,1.76,2.39,3.68,1.81,3.76,0.485,2.36
TCTTGTAGATCAAGCAGTTTAAGAAAGCCTGAGT,0.227,0.026,-0.29,0.14,-0.263,0.321,-0.75,1.11,2.54,2.03,1.32,0.194,0.902,-0.105,-0.414,0.133,-0.14,0.0935,-0.0919,-0.137
CCTGCTAGGTCATGGTCGGCTAATCTACAGTATG,3.56,2.8,-0.0293,1.91,-0.492,3.56,2.32,2.78,0.716,1.99,4.22,3.41,0.753,-0.172,1.51,1.41,-0.226,2.46,-0.276,3.93
GCTGCCAGGTCAACTGATGGTCAGCTAAAGCTCG,4.84,3.82,0.113,2.73,0.00556,4.4,2.42,3.09,0.281,1.61,2.71,2.73,0.45,-0.276,4.33,2.76,-0.337,4.22,-0.0772,4.46
TCCAGTTGGTCACGGAGGTCACACACGACGGGTA,3.34,3.57,2.25,3.33,0.101,3.95,3.15,3.83,2.94,3.43,2.14,3.9,0.387,0.563,2.63,4.5,1.2,4.33,0.942,4
ATATGTAGGTTAGATCCGGGTCATTCAGGCTATG,1.55,2.3,0.843,1.99,0.185,3.74,4.17,3.71,1.53,2.86,6.3,6.32,1.34,0.983,1.65,3.1,1.25,3.08,1.01,2.03
CCTACTGGGCCATTCAGAGGTCATTGAACATATG,2.73,4.42,6.32,4.04,0.612,4.06,2.51,3.47,1.18,2.51,4.56,4.39,0.0817,-0.464,3.64,5.2,3.45,5.13,1.15,3.23
GCTAGTTGGTCAGTCAAAGGTCACACACCGGTCG,3.52,4.41,4.17,3.94,0.493,4.62,5.33,5.92,4.22,5.9,1.51,3.42,-0.105,0.277,3.62,5.2,1.01,6.33,1.11,4.36
CCTACTGGGACATTCAGAGGTCATTGATCATATG,3.08,4.71,7.13,4.05,1.06,3.74,2.3,3.13,0.845,2.31,4.26,3.96,0.709,0.697,3.07,5.15,3.43,4.96,1.35,3.11
TCTATCAGTTGATTAGGGCAACCGAAACAGCGGA,-0.144,0.15,-0.239,0.101,0.266,0.978,0.346,1.61,3.34,2.54,1.54,1.42,0.737,0.547,-0.273,0.154,-0.238,0.11,-0.12,0.747
CGTCAAAGTTCAACTAAGGTAACGTGAAGCACGC,7.3,6.43,4.57,3.84,1.83,5.09,4.91,5.8,2.35,4.5,0.871,2.2,0.717,0.859,3.36,5.76,4.5,4.34,2.47,5.26
AATACAGGGTCATCGTAGGCCAGAGCACGCACAG,7.49,6.27,2.28,4.72,1.31,5.79,6.53,6.08,3.29,4.98,2.92,4.29,2.99,0.869,3.33,4.96,0.778,5.48,0.827,4.21
CCTGCTAGGTCAATGGTCATCTAAAGCAGCTCGC,2.9,2.28,0.085,1.68,0.00102,3.22,4.71,5.48,3.24,5.52,4.11,3.89,-0.358,-0.372,1.1,1.35,-0.609,2.05,-0.14,3.75
CCTAGTTGGCCAGGAGGTCACACACCGGATATGA,4.04,3.22,1.73,3.53,0.178,4.15,2.42,2.91,0.806,2.2,0.473,2.22,0.522,-0.0399,2.61,4.27,1.23,4.66,1.39,3.41
CAAACTGGGTCACAGAGGTCAAAGTCCGTGCGTA,6.46,6.47,6.04,5.99,1.68,6.5,9.86,7.93,6.54,8.19,7.82,8.76,4.79,4.1,3.96,6.74,9,7.06,0.622,5.21
CTACCAAGGCGAACAAGGTCGTTGATTACTATTC,0.285,0.164,0.0479,0.521,-0.798,0.658,0.0767,0.292,-0.118,-0.247,0.161,-0.119,-0.0454,0.0113,0.33,1.25,0.453,1.16,0.111,0.395
ATCTCTGGGTAAAAGTTCAGTGAATCCCGAGGAT,0.844,1.38,1.37,1.04,1.4,4.12,7.38,7.77,6.93,9.04,1.87,3.69,1.17,1.44,1.47,2.03,1.5,1.97,0.896,2.59
TCTGCTAGGTCAGTTGGTCAACTAACGAGCTGCC,0.974,0.627,-0.58,0.38,0.371,1.63,1.12,2.14,1.02,1.81,2.83,3.32,0.661,0.786,-0.104,0.269,-0.861,0.622,-0.954,3.27
AAAGACAGGTGAGTGAAGGTAACTCAGCTGGACG,0.449,0.399,-0.509,-0.0849,-0.324,0.472,0.63,0.239,-0.273,0.0365,0.772,0.948,0.86,-0.373,0.59,-0.0597,0.232,0.219,0.262,0.715
